Source: PubChem (The Scripps Research Institute Molecular Screening Center)
pPAFAH FP inh = pPAFAH (human) enzyme inhibition; recombinant pPAFAH, FP-rhodamine probe fluorescence polarization; hit rate 1.5% among 330,000; inhibition, % at 3.39 µM; Q13093;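 active = inhibition above the mean inhibition across the screen plus 3 SD, cut at about 25% in these data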;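 note: inhibitors block binding of the rhodamine activity-based probe so polarization drops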
Target sequence (Q13093 whole entry, looked up): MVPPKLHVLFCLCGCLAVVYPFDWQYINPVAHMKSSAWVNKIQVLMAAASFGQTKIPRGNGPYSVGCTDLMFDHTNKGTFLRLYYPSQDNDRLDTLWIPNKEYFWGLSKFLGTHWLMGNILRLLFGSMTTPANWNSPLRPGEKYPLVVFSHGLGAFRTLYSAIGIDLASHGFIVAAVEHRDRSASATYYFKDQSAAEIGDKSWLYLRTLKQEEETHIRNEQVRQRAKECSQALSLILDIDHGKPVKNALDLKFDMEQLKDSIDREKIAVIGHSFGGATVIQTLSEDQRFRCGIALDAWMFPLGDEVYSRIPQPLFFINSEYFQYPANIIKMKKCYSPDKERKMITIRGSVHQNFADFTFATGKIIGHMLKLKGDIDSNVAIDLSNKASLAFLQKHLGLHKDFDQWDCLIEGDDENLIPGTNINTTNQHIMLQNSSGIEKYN
PAFAH2 inh = PAFAH2 (human) inhibition | recombinant PAFAH2, FP-rhodamine activity probe, fluorescence polarization | inhibition, % at 3.39 µM | hit rate 0.99% among 340,000 | AID 492956;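 active = inhibition above the mean over all tested compounds plus 3 SD, cut at about 30% in these data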;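 note: inhibitors block probe labeling of enzyme so polarization drops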
TCR-CD3 inh = human TCR-CD3 binding inhibition. TAMRA-labeled TCR probe fluorescence, biochemical. inhibition, % at 9.4 µM. hit rate 0.37% among 360,000;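 note: recombinant mutant TCR 2C K166C tagged with TAMRA read by polarization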
PAFAH1B3 inh = blocks human PAF acetylhydrolase 1B catalytic subunit 3. hit rate 0.28% among 340,000. inhibition, % at 3.39 µM. AID 492972. recombinant PAFAH1B3, FP-rhodamine probe, fluorescence polarization;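 active = inhibition above the screen-wide average of all tested compounds plus 3 SD, cut at about 25% in these data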
PAFAH1B2 FP inh = inhibitors of human PAFAH1B2. inhibition, % at 3.39 µM. recombinant PAFAH1B2, FP-rhodamine activity probe, fluorescence polarization. hit rate 1.2% among 340,000. P68402;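 active = inhibition above the mean of all tested compounds plus 3 SD, cut at about 24% in these data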
Target sequence (P68402 whole entry, looked up): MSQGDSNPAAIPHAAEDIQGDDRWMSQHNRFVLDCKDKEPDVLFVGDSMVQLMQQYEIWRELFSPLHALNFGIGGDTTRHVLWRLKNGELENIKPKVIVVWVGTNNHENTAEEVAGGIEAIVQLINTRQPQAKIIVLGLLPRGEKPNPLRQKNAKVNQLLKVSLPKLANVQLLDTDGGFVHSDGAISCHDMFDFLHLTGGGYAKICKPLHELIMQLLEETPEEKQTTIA
BSA TAMRA ctr = counter-screen for TCR-CD3 interaction inhibitors: BSA probe. shares compounds with TCR-CD3 inh. TAMRA-labeled BSA probe fluorescence counterscreen. inhibition, % at 9.4 µM. hit rate 10% among 1,200. AID 652035; in the data active = inhibition above about 23%
TCR-CD3 inh conf = TCR-CD3 interaction inhibition, confirmation; inhibition, % at 9.4 µM; shares compounds with TCR-CD3 inh; hit rate 48% among 1,200; AID 652036; TAMRA-labeled TCR probe fluorescence binding assay
Large screens that a line does not name were inactive (follow-up assays come after a bar, where shown); ! = not confirmed by another sample. Hits are enriched below; roughly 2.7% of the tested compounds scored in any of these assays. Cut-off read from the data, not from the text of the source, unless noted: active = inhibition above about 19%; inactive = the rest.

COc1ccccc1N1CCN(C2CCCN(C(=O)CCc3cnn(C)c3)C2)CC1 (stereo unspecified)	none
COc1ccc(N2C(=O)C3CCCN3C2=S)cc1 (stereo unspecified)	TCR-CD3 inh 20.1 | BSA TAMRA ctr inactive | TCR-CD3 inh conf inactive
COc1ccc(C2OC34CCCCC3C(C#N)(C#N)C2(C#N)C(=N)O4)cc1 (stereo unspecified)	PAFAH2 inh 61, TCR-CD3 inh 27, PAFAH1B3 inh 50, PAFAH1B2 FP inh 46 | BSA TAMRA ctr 65 | TCR-CD3 inh conf 44
COC(=O)c1c(C(=O)OC)c(C)n(Cc2ccco2)c1C	none
Oc1c(Br)cc(Br)cc1/C=N/NC(=S)N[C@H]1CC2C=CC1C2 (stereo partly specified)	pPAFAH FP inh 46.0, PAFAH2 inh 56.9, TCR-CD3 inh 31.9 | BSA TAMRA ctr inactive | TCR-CD3 inh conf 38.2
COC(=O)C(=Cc1ccc(-c2ccsc2C(=O)OC)o1)C(=O)OC	none
CCOc1ccccc1CNc1ccc(O)cc1	PAFAH2 inh 35, TCR-CD3 inh 21, PAFAH1B3 inh 26 (no result: pPAFAH FP inh) | BSA TAMRA ctr inactive | TCR-CD3 inh conf inactive
Cc1cc(C)cc(NC(=O)C(OC(=O)c2ccc(NC(=O)CC#N)cc2)c2ccccc2)c1 (stereo unspecified)	TCR-CD3 inh 27 | BSA TAMRA ctr inactive | TCR-CD3 inh conf inactive
O=C(N/N=C/c1cccnc1)c1cc(O)c(O)c(O)c1	TCR-CD3 inh 32.3 | BSA TAMRA ctr inactive | TCR-CD3 inh conf 20.4
O=C(NNC(=O)c1ccc2ccccc2c1O)c1cccs1	TCR-CD3 inh 40 | BSA TAMRA ctr inactive | TCR-CD3 inh conf 33
Cc1ccc(C2c3c(n[nH]c3C)C(=O)N2c2ccccc2)cc1 (stereo unspecified)	none (no result: pPAFAH FP inh, PAFAH2 inh, PAFAH1B3 inh, PAFAH1B2 FP inh)
O=C(N/N=C/c1c(O)n(-c2ccc(Cl)cn2)c(=O)c2ccccc12)C1CC1	TCR-CD3 inh 22.7 | BSA TAMRA ctr inactive | TCR-CD3 inh conf 26.1
Cc1ccc(NC(=S)NNC(=O)c2ccccc2O)c(C)c1	TCR-CD3 inh 41.3 | BSA TAMRA ctr inactive | TCR-CD3 inh conf 32.0
COCOc1cccc(CN2CCC(C)(Oc3ccc(C(C)=O)cc3)C2)c1 (stereo unspecified)	none (no result: pPAFAH FP inh, PAFAH2 inh, PAFAH1B3 inh, PAFAH1B2 FP inh)
O=C(NNC(=O)c1ccccc1O)c1ccc(Cl)c(S(=O)(=O)N2CCc3ccccc32)c1	pPAFAH FP inh 29.8, TCR-CD3 inh 28.3 | BSA TAMRA ctr inactive | TCR-CD3 inh conf inactive
CCOc1ccc(Nc2ccc(N)c(S(=O)(=O)O)c2)cc1	TCR-CD3 inh 42 (no result: pPAFAH FP inh) | BSA TAMRA ctr inactive | TCR-CD3 inh conf 21
O=C(/C=C/c1ccc(O)c(O)c1)NC(=O)c1ccccc1O	TCR-CD3 inh 24.5 | BSA TAMRA ctr inactive | TCR-CD3 inh conf 20.6
CC(NC(=O)COC(=O)c1ccc(S(=O)(=O)N2CCOCC2)cc1)c1ccccc1 (stereo unspecified)	none
O=C(Nc1cccc(S(=O)(=O)N2CCOCC2)c1)C1CC1	none
CN1CCC(N2CCN(C3CN(C4CCCC4)S(=O)(=O)C3)CC2)CC1 (stereo unspecified)	none (no result: pPAFAH FP inh, PAFAH2 inh, PAFAH1B3 inh, PAFAH1B2 FP inh)
O=S(=O)(c1ccc(Br)cc1)N1CCCc2ccccc21	none
COc1ccccc1Cc1c(-c2ccc(Cl)cc2)nc2ccc(C)cn12	none (no result: pPAFAH FP inh, PAFAH2 inh, PAFAH1B3 inh, PAFAH1B2 FP inh)
CC1CCc2sc(C(=O)OCC(=O)NC(N)=O)cc2C1 (stereo unspecified)	none
O=C(COC(=O)c1cc(Br)ccc1O)Nc1ccc2c(c1)OCCO2	none
Cc1ccc2[nH]c(C(=O)N/N=C/c3ccccc3O)c(C)c2c1	TCR-CD3 inh 20 | BSA TAMRA ctr inactive | TCR-CD3 inh conf inactive
CCCCCC(=O)NC(=S)NC1C2CC3CC(C2)CC1C3 (stereo unspecified)	TCR-CD3 inh 35.1 | BSA TAMRA ctr inactive | TCR-CD3 inh conf 28.6
CC1/C(=N/O)CC(c2ccccc2)NC1c1ccccc1 (stereo unspecified)	none
COC(=O)C1=C(C)N(C)C(=NCc2cccc(C(F)(F)F)c2)NC1c1ccc(F)cc1 (stereo unspecified)	none (no result: pPAFAH FP inh, PAFAH2 inh, PAFAH1B3 inh, PAFAH1B2 FP inh)
O=C(NC1CCCCCCC1)c1ccccc1O	none
CN(CCC#N)c1ccc(/C=C(\C#N)c2ccccn2)cc1	TCR-CD3 inh 81 | BSA TAMRA ctr inactive | TCR-CD3 inh conf inactive
Cn1c(=O)c(-c2cc(=O)[nH][nH]2)c(O)c2ccccc21	TCR-CD3 inh 19.3 (no result: PAFAH2 inh, PAFAH1B3 inh, PAFAH1B2 FP inh) | BSA TAMRA ctr inactive | TCR-CD3 inh conf inactive
Cc1cc2c(c(=O)o1)C(c1ccc([N+](=O)[O-])o1)C(C#N)=C(N)O2 (stereo unspecified)	TCR-CD3 inh 37.5 (no result: PAFAH2 inh, PAFAH1B3 inh, PAFAH1B2 FP inh) | BSA TAMRA ctr inactive | TCR-CD3 inh conf inactive
Cc1ccc(NC(=O)NNC(=O)c2cc3ccccc3cc2O)cc1C	TCR-CD3 inh 20.6 | BSA TAMRA ctr inactive | TCR-CD3 inh conf inactive
CC(=O)c1c(C)[nH]c(C(=O)NNC(=O)COc2cc(C)cc(C)c2)c1C	none (no result: pPAFAH FP inh)
Cc1no[n+]([O-])c1COc1cccc(/C=C2\N=C(c3ccccc3)OC2=O)c1	none
CCCCNC(=O)C1C(c2ccc(OC)cc2)=Nc2ccccc2N1C(=O)c1ccc2ncccc2c1 (stereo unspecified)	none (no result: pPAFAH FP inh, PAFAH2 inh, PAFAH1B3 inh, PAFAH1B2 FP inh)
O=C(N/N=C/c1c(O)n(Cc2ccco2)c(=O)[nH]c1=O)c1ccccc1	TCR-CD3 inh 23.2 | BSA TAMRA ctr inactive | TCR-CD3 inh conf 20.5
Cc1cccc(NC(=O)CSc2nnc(-c3ccccc3)n2N)c1	TCR-CD3 inh 24.3 | BSA TAMRA ctr inactive | TCR-CD3 inh conf inactive
CC1CCCCN1C(=O)CSc1nnc(-c2ccccc2O)o1 (stereo unspecified)	TCR-CD3 inh 27 | BSA TAMRA ctr inactive | TCR-CD3 inh conf 21
COc1ccc(-c2nnn3c2C2c4cc(-c5cccc(F)c5)ccc4CCN2C(=O)C3)cc1 (stereo unspecified)	none (no result: pPAFAH FP inh, PAFAH2 inh, PAFAH1B3 inh, PAFAH1B2 FP inh)
O=C(N/N=C/c1cc([N+](=O)[O-])ccc1O)c1cccc(N2CCCC2=O)c1	TCR-CD3 inh 46.0 | BSA TAMRA ctr inactive | TCR-CD3 inh conf 37.1
COc1ccc(NC(=O)CCCNC(=O)Cn2cnc3sc(C)c(C)c3c2=O)c(OC)c1	TCR-CD3 inh 72.3 | BSA TAMRA ctr inactive | TCR-CD3 inh conf inactive
Cc1cccc(NC(=O)NNC(=O)c2cc3occc3[nH]2)c1C	none
CCc1ccc(N2C(=O)C3CCCN3C2=S)cc1 (stereo unspecified)	none
O=C1NC[C@H](Cc2ccc(O)cc2)N(CCc2cccc(F)c2)C1=O	TCR-CD3 inh 64 (no result: pPAFAH FP inh, PAFAH2 inh, PAFAH1B3 inh, PAFAH1B2 FP inh) | BSA TAMRA ctr inactive | TCR-CD3 inh conf inactive
Cc1ccc(C(=O)NNC(=O)c2ccccc2O)cc1S(=O)(=O)N1CCCCC1	TCR-CD3 inh 24.0 | BSA TAMRA ctr inactive | TCR-CD3 inh conf 22.9
Cc1nn(C)c(C(=O)N/N=C/c2ccc(Br)cc2)c1Cl	TCR-CD3 inh 21 | BSA TAMRA ctr inactive | TCR-CD3 inh conf inactive
CC1CCCCC12NC(=O)N(CC(=O)NCCc1ccc(S(N)(=O)=O)cc1)C2=O (stereo unspecified)	none
